Compound activity deposited in PubChem by National Center for Advancing Translational Sciences (NCATS).
HT1080 IDH1KD tx: qHTS for induction of synthetic lethality in tumor cells producing 2HG: qHTS for the HT-1080-IDH1KD cell line | 2% of 360,000 active | HT-1080 IDH1 knockdown viability, ATP luminescence, 48 h | Potency, µM (series often up to 46.1 µM), usual class: cytotoxic | AID 686971, 2013
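HT-1080-IDH1KD cells (IDH1 knocked down), 750/well in RPMI with 5% FBS, treated with compound 48 h at 37 degrees C. Viability by CellTiter-Glo luminescence, normalised to DMSO and no-cell wells; concentration-response curves classed.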
uPA surface inh: qHTS for Inhibitors of Cell Surface uPA Generation; cell surface uPA generation assay, qHTS; Potency, µM (highest dose often 38.3 µM), hits mostly inhibitors; 0.31% of 330,000 active; active = well fitted inhibition curve with a large enough effect; inconclusive = small, poorly fitted or top-dose-only effect; inactive = no such curve, though single readings can be large or run the other way; tested in mouse RAW 264.7 cells; note: nearly all actives have a fitted effect of over 55% in size
HT1080NT lethal: qHTS for induction of synthetic lethality in tumor cells producing 2HG: qHTS for the HT-1080-NT fibrosarcoma cell line; AID 686970, 2013; 1.6% of 360,000 active; HT-1080-NT fibrosarcoma viability, CellTiter-Glo ATP luminescence, 48 h; Potency, µM (titrated, usually from 46.1 µM), actives largely listed as cytotoxic;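 note: NT is the 2HG producing partner of a matched IDH1 knockdown line; nearly all actives have a fitted effect of over 55% in size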
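A 48-hour cytotoxicity screen used HT-1080-NT cells plated 2 hours before compound delivery. ATP-based CellTiter-Glo luminescence measured viability, normalized to DMSO and no-cell controls.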
IL-1B inflam inh: qHTS for Inhibitors of Inflammasome Signaling: IL-1-beta AlphaLISA Primary Screen. AID 743279, 2014. activity change, % at 57.5 µM. 4.7% of 360,000 active. THP-1 LPS/ATP IL-1B secretion, AlphaLISA, 16 h; active compounds read low; in the data active = activity change below about -50%; inconclusive = mostly about -30% to -49%
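THP-1 cells pretreated 1 hr with compounds (up to 57.5 uM final), then stimulated with LPS (250 ng/mL final) plus ATP (1.25 mM final); secreted IL-1B measured by AlphaLISA after 16 hr, decreased signal indicating inhibition.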
TDP1 cell CPT: qHTS for Inhibitors of human tyrosyl-DNA phosphodiesterase 1 (TDP1): qHTS in cells in presence of CPT. chicken DT40 Tdp1-/-;hTDP1 cells + 20 nM CPT, ATP luminescence, 48 h. Potency, µM (series often up to 46.2 µM), most hits filed as inhibitors. 12% of 420,000 active. AID 686979, 2013; note: nearly all actives have a fitted effect of over 55% in size
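Cell growth measured by CellTiter-Glo luminescence after a minimum 48 h, 37 C compound exposure with 20 nM CPT in Tdp1-knockout DT40 cells stably expressing hTDP1, seeded 400/well; qHTS titration format.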
TDP1 cell noCPT: qHTS for Inhibitors of human tyrosyl-DNA phosphodiesterase 1 (TDP1): qHTS in cells in absence of CPT; DT40 Tdp1-/- hTDP1 cells, no CPT, ATP luminescence, 48 h; Potency, µM (highest dose often 46.2 µM), most hits filed as inhibitors; 15% of 420,000 active; AID 686978, 2013; note: nearly all actives have a fitted effect of over 55% in size
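Compound effects on proliferation are scored in DT40 Tdp1-/-;hTDP1 cells in the absence of CPT. ATP levels (CellTiter-Glo luminescence) are recorded after a ≥48 hr, 37 °C incubation.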
A number is an active result; i = inactive; ? = inconclusive; nt = no result shown. Shown are actives, neighbours in structure and some others; about 19% of the full set was active somewhere. Unless noted, calls come from the whole dose curve; as a rule, active = well fitted curve in the direction sought with a large enough effect; inconclusive = small, poorly fitted or top-dose-only effect, or another doubt; inactive = no such curve, though single readings can be large; an effect the other way counts as inactive or inconclusive.

SMILES	HT1080 IDH1KD tx	uPA surface inh	HT1080NT lethal	IL-1B inflam inh	TDP1 cell CPT	TDP1 cell noCPT
COc1nc(N(C)C)nc(N(C#N)S(=O)(=O)c2ccc(C)cc2)n1	i	i	i	i	i	i
Cn1c(=O)c2cc(C(=O)NCCCN3CCN(c4ccc(F)cc4)CC3)sc2c2ccccc21	nt	nt	nt	nt	?	2.91µM
CCOc1ccc(NC(=O)CCc2nnc3ccc(N4CCC5(CC4)OCCO5)nn23)cc1	i	i	i	i	i	i
Cc1ccc(NC(=O)CSc2nc3ccccc3nc2N2CCCC2)cc1	i	i	i	i	12µM	9.2µM
COc1cc(CNCCO)cc(Cl)c1OCc1ccccc1Cl	?	i	?	-91	?	?
Cc1ccc(CNC(=O)c2ccc3nc(SCc4ccc(F)cc4)[nH]c3c2)cc1	nt	nt	nt	nt	14.6µM	13µM
Cc1onc(-c2ccccc2)c1-c1csc(N/N=C/c2ccccc2)n1	i	i	i	i	?	12µM
COC(=O)[C@]12CCCCC=C1N(Cc1ccc(Cl)cc1Cl)C(=O)[C@H](CC(=O)NCCC(C)C)C2	?	nt	?	?	?	21µM
COc1cc(C(=O)N2CCCCC2c2cc(C(=O)Nc3ccccc3Cl)no2)cc(OC)c1C (stereo not drawn)	i	nt	?	i	?	18µM
CC(=O)Nc1ccc(NC(=O)C2(c3cccs3)CCOCC2)cc1	nt	nt	nt	nt	i	i
CCC(C)NS(=O)(=O)c1ccc(NC(=O)C2CCN(C(=O)c3ccco3)CC2)cc1 (stereo not drawn)	i	i	i	i	?	?
Cc1ccc(C)c(NC(=O)CN2C(=O)C3(SCC(=O)N3c3ccc(C)c(C)c3)c3ccccc32)c1 (stereo not drawn)	nt	nt	nt	nt	?	18.4µM
CC(=O)N1CCC(C(=O)N2c3ccccc3N=C(c3ccc4c(c3)OCO4)C2C(=O)Nc2c(C)cccc2C)CC1 (stereo not drawn)	i	nt	i	i	?	?
O=C(NCc1ccc(F)cc1)c1ccc(CS(=O)(=O)Cc2ccc(F)cc2)o1	i	i	i	i	?	?
COc1cccc(-c2nnc(SCc3cccnc3)o2)c1	i	i	i	i	i	i
Cc1ccc(CCNC(=O)C2CC(c3cc(C(F)(F)F)cc(C(F)(F)F)c3)=NO2)cc1 (stereo not drawn)	i	i	i	i	?	?
COc1ccc(S(=O)(=O)N(CC(=O)Nc2cc(Cl)ccc2C)Cc2ccccc2)cc1OC	nt	nt	nt	nt	15µM	?
CN(CC(=O)Nc1ccc(SC(F)F)cc1)C1CCCCC1	i	i	i	i	i	i
O=C(Nc1ccc(C(=O)O)cc1)/C(=C\C=C\c1ccccc1)NC(=O)c1ccccc1Br	i	i	i	i	i	i
Cc1nc(-c2ccc(F)cc2)sc1CCNC(=O)c1ccccc1	nt	nt	nt	nt	15µM	23µM
O=C(COC(=O)c1cc(S(=O)(=O)N2CCCCC2)ccc1N1CCOCC1)c1ccc(F)cc1	i	i	i	?	i	i
COc1ccc(N=C2NN=C(c3ccc4c(c3)OCCO4)CS2)cc1	i	i	i	?	21µM	26µM
COc1ccc(-c2noc(CCCC(=O)NCc3ccco3)n2)cc1OC	i	i	i	i	i	?
Cc1ccccc1-c1cc2c(c(OC3CCOC3)c1)OCCN(C(=O)Cn1cccn1)C2 (stereo not drawn)	nt	nt	nt	nt	i	i
COc1ccc(-c2noc(CN3CCN(c4ccccc4OC)CC3)n2)cc1OC	nt	nt	nt	nt	21µM	?
CCCC(=O)Nc1cc(-c2nc3cccnc3s2)ccc1C	nt	nt	nt	nt	i	i
COCCN1Cc2cc3cc(C)ccc3nc2SC1=Nc1cccc(OC)c1	i	i	i	i	?	i
C/C(Cl)=C/Cc1c(C)[nH]c2c(ccc3ccccc32)c1=O	i	i	i	i	?	23.1µM
